Molecules are shown by their SMILES. Values without a mark were called inactive. Activity calls are given as the source filed them.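 How the source made its calls, unless noted: active means mean inhibition over 43.08%, the solvent-only control mean plus 3 SD; inactive means the rest.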

For test [1], the target named is Nuclear receptor coactivator 3 (Homo sapiens) (UniProt Q9Y6Q9). The test is described as follows: NCOA3 GAL4-fusion reporter inhibition – cell-based, luminescence, quadruplicate, confirmation (AID 588792).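 Further: 0% = DMSO treated cells and 100% = gossypol at 36 µM.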 Particulars: HEK293 GAL4-SRC3 luciferase reporter, at 3.6 µM, active compounds read high. In general terms: Reporter assays use an easily measured gene product as a stand-in for the process of interest.
Chain of Nuclear receptor coactivator 3 (Homo sapiens) (Q9Y6Q9 whole entry, looked up, the tested form may be a part): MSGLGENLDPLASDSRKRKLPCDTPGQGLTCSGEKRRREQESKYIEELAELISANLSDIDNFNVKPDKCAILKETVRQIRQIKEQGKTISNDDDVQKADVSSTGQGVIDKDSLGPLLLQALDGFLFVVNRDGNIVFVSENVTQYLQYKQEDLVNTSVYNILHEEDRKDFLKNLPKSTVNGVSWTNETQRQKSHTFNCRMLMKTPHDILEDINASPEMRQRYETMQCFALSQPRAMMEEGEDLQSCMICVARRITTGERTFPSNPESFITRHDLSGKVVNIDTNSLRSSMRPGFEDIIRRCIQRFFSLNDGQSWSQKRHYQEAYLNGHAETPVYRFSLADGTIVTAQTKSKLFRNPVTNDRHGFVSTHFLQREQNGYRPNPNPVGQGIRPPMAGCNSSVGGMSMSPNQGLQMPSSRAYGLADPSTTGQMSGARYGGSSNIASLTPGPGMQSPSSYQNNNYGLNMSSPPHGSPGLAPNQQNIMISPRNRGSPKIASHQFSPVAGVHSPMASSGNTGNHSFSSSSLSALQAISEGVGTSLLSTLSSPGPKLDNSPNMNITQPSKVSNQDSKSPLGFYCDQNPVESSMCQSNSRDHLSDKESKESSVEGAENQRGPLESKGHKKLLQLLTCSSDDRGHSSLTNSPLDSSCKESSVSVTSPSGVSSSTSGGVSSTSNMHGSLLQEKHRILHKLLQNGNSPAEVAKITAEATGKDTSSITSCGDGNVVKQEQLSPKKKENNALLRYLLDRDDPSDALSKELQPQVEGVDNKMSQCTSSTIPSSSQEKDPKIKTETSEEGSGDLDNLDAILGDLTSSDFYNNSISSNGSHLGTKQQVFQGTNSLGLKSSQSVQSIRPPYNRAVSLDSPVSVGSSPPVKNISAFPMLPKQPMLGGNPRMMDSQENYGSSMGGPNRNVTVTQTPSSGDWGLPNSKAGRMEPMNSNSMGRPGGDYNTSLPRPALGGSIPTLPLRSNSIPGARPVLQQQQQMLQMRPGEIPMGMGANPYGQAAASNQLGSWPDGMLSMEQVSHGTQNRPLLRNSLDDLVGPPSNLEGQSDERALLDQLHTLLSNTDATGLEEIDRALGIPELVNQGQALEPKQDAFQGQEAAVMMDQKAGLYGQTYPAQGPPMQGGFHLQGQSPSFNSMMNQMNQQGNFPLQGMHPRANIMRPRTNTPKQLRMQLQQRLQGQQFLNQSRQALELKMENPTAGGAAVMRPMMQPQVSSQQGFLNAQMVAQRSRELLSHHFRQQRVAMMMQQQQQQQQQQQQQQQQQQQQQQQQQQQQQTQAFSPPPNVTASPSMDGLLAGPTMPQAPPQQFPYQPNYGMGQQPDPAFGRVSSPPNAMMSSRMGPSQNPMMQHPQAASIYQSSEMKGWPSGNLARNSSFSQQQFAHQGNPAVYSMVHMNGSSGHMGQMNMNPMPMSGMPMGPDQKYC

The test system of test [2] is transactivating tegument protein VP16 (Human herpesvirus 1), Gal4-VP16 luciferase reporter. The test is described as follows: repression of VP16-driven luciferase reporter – cell-based, luminescence, high throughput, counter-screen for SRC3 inhibitor project (AID 588794; in the data active means inhibition above about 30%). Particulars: mammalian cells, at 3.6 µM, active compounds read high.

One may read the inhibition as the change of the read-out against control, counted positive when it falls. Consider `O=C(NC(=S)NNC(=O)c1cc2ccccc2cc1O)c1ccco1`, for which the inhibition in test [1] was 26.9%; in test [2] it was 61.6% (active).

With `Cc1cc(C(=O)Nc2ccncc2)c(C)o1`, the inhibition was 8.35% in test [1] and -9.44% in test [2].

With `COc1ccc(C)cc1NS(=O)(=O)c1ccc(NC(=O)CN(c2cc([N+](=O)[O-])ccc2C)S(C)(=O)=O)cc1`, the inhibition is 58.6% (active) in test [1] and -20% in test [2].

On to `c1ccc2c(c1)OCC(CNc1ncnc3sccc13)O2` (configuration not stated), for which the values for the inhibition in test [1] and in test [2] were 1.57% and 37.9% (active), respectively.

Take `CC(C)C(C)NC(=O)CSc1ccc(S(=O)(=O)N2CCOCC2)cn1` (configuration not stated): the inhibition in test [1] was -6.95%; in test [2] it was 8.39%.

`CC(C)c1ccc(NC(=O)C2CCCN(S(=O)(=O)c3cccnc3)C2)cc1` (configuration not stated): the inhibition in test [1] is -12.3%; in test [2], 4.41%.

With `Cc1ccc(NC(=O)C(=Cc2ccc(C(=O)O)cc2)C(=O)Nc2ccc(C)cc2C)c(C)c1`, the inhibition was 32.6% in test [1] and 46% (active) in test [2].

Consider `O=C1/C(=C/c2cccnc2)SC(=S)N1C1CCS(=O)(=O)C1` (configuration not stated), for which the inhibition in test [1] was -0.1%; in test [2], 21%.

`COC(=O)c1c(NC(=O)c2ccccc2)sc(C(N)=O)c1C`: the inhibition in test [1] was 26.7%; in test [2] it was 55.4% (active).

As to `CCCCCc1ccc(OCCOCCn2c[n+](C)c3ccccc32)c(CCCCC)c1`, the inhibition in test [1] is 25.3%; in test [2] it was 36.4% (active).

As to `O=c1[nH]oc2cc(Cl)ccc12`, the inhibition in test [1] is 3.14%; in test [2], -1.43%.

Turning to `COc1ccc(CNC(=O)COC(=O)c2cc(-c3ccc(Cl)s3)nc3ccccc23)cc1`, the inhibition in test [1] was -14.9%; in test [2], -13.6%.

For `O=C(N/N=C/c1cc(Br)ccc1OC(=O)c1ccc(Br)cc1)c1ccncc1`, the inhibition in test [1] is 20.5%; in test [2], 28%.

With `O=C(NC1CCCC1)c1cc(COc2ccc3ncccc3c2)on1`, the inhibition in test [1] is 19.7%; in test [2] it was 43.3% (active).

Consider `CCn1cc(C(=O)NCc2ccccn2)c(=O)c2cc(F)c(N3CCN(C)CC3)cc21`, for which the results for the inhibition in test [1] and in test [2] were -0.49% and 3.18%, respectively.

Turning to `Cc1ccc(S(=O)(=O)NCCC(=O)N2CCN(c3ccccc3)CC2)cc1C`, the inhibition is 6.68% in test [1] and -3.89% in test [2].

As to `Cc1[nH]nc(-c2ccc(O)cc2O)c1Oc1ccccc1`, the results for the inhibition in test [1] and in test [2] were 3.77% and 10.3%, respectively.

For `O=[N+]([O-])c1cc(S(=O)(=O)NCCN2CCOCC2)ccc1Sc1nnnn1-c1ccccc1`, the inhibition is 12.9% in test [1] and -10.3% in test [2].

For `Cc1ccccc1OCc1n(CC(=O)OC2CC(C)CCC2C(C)C)c2ccccc2[n+]1C` (configuration not stated), the figures for the inhibition in test [1] and in test [2] were 13% and 22.8%, respectively.

Take `COc1ccc2c(c1)CCc1cnc(N)nc1-2`: the values for the inhibition in test [1] and in test [2] were 20% and 10.4%, respectively.

Consider `Cc1ccc2c(c1)c(C)cc[n+]2Cc1ccccc1`, for which the inhibition in test [1] was 10.7%; in test [2], 4.92%.

On to `FC(F)(F)c1cccc(NC(=S)N(CCCN2CCCC2)Cc2cccn2Cc2ccc(Cl)cc2)c1`, for which the inhibition in test [1] is -14.5%; in test [2], 0.12%.

With `O=c1[nH]c(=O)n([C@H]2C[C@H](O)[C@@H](CO)O2)cc1Br`, the values for the inhibition in test [1] and in test [2] were 14.7% and 16.2%, respectively.

As to `COc1ccc(CNC(=O)c2ccc(Cl)c(S(=O)(=O)N3CCOCC3)c2)cc1OC`, the inhibition in test [1] is 12.8%; in test [2], 27.5%.

Take `COc1cc2c(C#N)c(N3CCOCC3)nc(N)c2c(N)n1`: the inhibition in test [1] is -5.11%; in test [2] it was 0.07%.

Turning to `Cc1ccc(NC(=O)c2cccc(S(=O)(=O)NCc3ccccc3)c2)nc1`, the results for the inhibition in test [1] and in test [2] were -3.03% and 6.44%, respectively.

Consider `CCOC(=O)c1c(C)sc2c1N(C(=O)CCl)c1cc(Cl)ccc1S2`, for which the inhibition was -14.3% in test [1] and 1.53% in test [2].

In the case of `C=CCc1cc(C(=O)N2CCCCC2)ccc1O`, the inhibition is 14.5% in test [1] and 19.9% in test [2].

Consider `Brc1ccc(N=Nc2ccc3ccccc3n2)cc1`, for which the inhibition is 51.2% (active) in test [1] and 33.7% (active) in test [2].

`C#CCN(C[C@@H]1[C@@H](OC(=O)NCc2ccccc2F)[C@@H](OC(=O)NCc2ccccc2F)Cn2c(=O)ccc(=O)n21)S(=O)(=O)c1ccc(C)cc1`: the inhibition in test [1] was -2.92%; in test [2] it was 24.2%.

`O=C1OCCC1Sc1nnc(-c2ccc(Cl)cc2Cl)o1` (configuration not stated): the inhibition in test [1] is 0.88%; in test [2], 1.16%.

For `O=C(Nc1cc(C(=O)N2CCCC2)ccc1N1CCCC1)c1ccccc1F`, the inhibition in test [1] is 27.3%; in test [2] it was 13.1%.

In the case of `NC(=S)NNc1ccc(Cl)c(Cl)c1`, the inhibition in test [1] was 12.7%; in test [2], -0.23%.

For `Cc1[nH]n(C)c(=O)c1N=Nc1ccc(S(C)(=O)=O)cc1`, the inhibition in test [1] was 8.44%; in test [2] it was -1.15%.

Consider `CCN(C(=O)COC(=O)c1ccccc1Cc1ccccc1)c1c(N)n(Cc2ccccc2)c(=O)[nH]c1=O`, for which the inhibition in test [1] was 6.67%; in test [2] it was 13.9%.

Take `CC(C)OP(=O)(OC(C)C)/C(C=O)=N\Nc1ccc([N+](=O)[O-])cc1`: the inhibition in test [1] is 7.9%; in test [2] it was 2.13%.

As for `Cc1ccc(Cl)cc1N(Cc1ccc(C(=O)NCc2cccnc2)cc1)S(=O)(=O)c1ccccc1`, the inhibition in test [1] is 9.61%; in test [2], -10.9%.

Turning to `Cc1ccsc1/C=N/NC(=O)CNC(=O)c1ccccc1`, the results for the inhibition in test [1] and in test [2] were -11.5% and -7.26%, respectively.

Take `NCCCn1c(C(=O)c2cc(Cl)c(N)c(Cl)c2)c2ccc([N+](=O)[O-])cc2[n+]1[O-]`: the inhibition in test [1] was 26.8%; in test [2], 9.54%.

On to `Cc1cc(C)n(Cc2ccc(NC(=O)c3ccc(COc4ccccc4Br)cc3)cc2)n1`, for which the figures for the inhibition in test [1] and in test [2] were -0.48% and 20.2%, respectively.

For `CCn1c(C)nc2cc(C(=O)N/N=C(\C)c3ccc(OC)cc3O)ccc21`, the values for the inhibition in test [1] and in test [2] were 24.6% and 8.7%, respectively.

Consider `CN(C)S(=O)(=O)c1ccc(N2CCN(S(=O)(=O)c3ccc(F)cc3)CC2)c(Cl)c1`, for which the inhibition in test [1] is 41.9%; in test [2] it was 28.5%.

As for `CC1=[N+]([O-])C(C)(C)CC(C)(C)c2ccccc21`, the results for the inhibition in test [1] and in test [2] were 3.29% and 6.25%, respectively.

In the case of `CCc1nc2ccccc2c(C(=O)OCC(=O)Nc2cccc(S(=O)(=O)N3CCOCC3)c2)c1C`, the figures for the inhibition in test [1] and in test [2] were 1.17% and 8.71%, respectively.

For the compound `Cn1ncc2c(O/N=C(\N)c3ccc(C(F)(F)F)cc3)ncnc21`, the inhibition in test [1] was -12.9%; in test [2] it was 1.06%.

With `Cn1nc(CC(=O)Nc2ccc3c(c2)OCCO3)c2ccccc2c1=O`, the results for the inhibition in test [1] and in test [2] were 9.58% and 34% (active), respectively.

Regarding `CCc1ccc2nc3nc(C)cc(C)c3c(N)c2c1`, the inhibition in test [1] was 20.2%; in test [2], 32.7% (active).

For `CCOC(=O)c1cnc(SC2CC(=O)N(c3cccc(OC)c3)C2=O)nc1N` (configuration not stated), the inhibition is 9.15% in test [1] and 6.73% in test [2].

Take `Cc1nc(NCc2ccccn2)c2ccccc2n1`: the results for the inhibition in test [1] and in test [2] were -6.68% and 13.9%, respectively.

As for `CCC(C)(CC(=O)O)CC(=O)Nc1cc(C(F)(F)F)cc(C(F)(F)F)c1` (configuration not stated), the inhibition in test [1] was 9.02%; in test [2] it was -3.88%.

Consider `O=C(Oc1ccc(F)cc1C(=O)/C=C/c1cccs1)c1cccc([N+](=O)[O-])c1`, for which the inhibition was -13.7% in test [1] and -23.3% in test [2].

For the compound `S=C(N/N=C/c1ccc2ncccc2c1)Nc1cccnc1`, the figures for the inhibition in test [1] and in test [2] were -1.24% and -17.5%, respectively.

As to `Cc1cccc(NNC(=O)C(=O)NNc2cccc(C)c2)c1`, the inhibition in test [1] is 18.6%; in test [2], 24.3%.

Consider `O=C(COc1ccc(Cl)cc1)NCc1nnc(SCC(=O)NC2CCCCC2)o1`, for which the values for the inhibition in test [1] and in test [2] were 3.51% and 3.49%, respectively.

For the compound `O=C(CCSc1ccc(Cl)cc1)N1CCN(c2ccc(O)cc2)CC1`, the inhibition in test [1] is 3.85%; in test [2] it was 28%.

Take `Cc1ccccc1NC(=O)C(=Cc1ccc(C(=O)O)cc1)C(=O)Nc1ccccc1C`: the inhibition in test [1] is 27.8%; in test [2] it was 43.2% (active).

On to `CCOC(=O)c1cccc(NC(=O)CSc2nc3cccnc3n2C)c1`, for which the inhibition in test [1] is 9.81%; in test [2], 25.1%.

`CCOc1ccccc1/C=C/c1onc(C)c1S(=O)(=O)N1CCC(C(=O)N(CC)CC)CC1`: the values for the inhibition in test [1] and in test [2] were 5.63% and 3.37%, respectively.

In the case of `CCCC(=O)NC(c1ccc2c(c1)OCO2)c1cc(Cl)c2cccnc2c1O` (configuration not stated), the values for the inhibition in test [1] and in test [2] were 40.7% and 25.3%, respectively.

In the case of `O=[N+]([O-])c1ccc(N=Nc2c(Cl)cc(O)cc2Cl)cc1`, the inhibition was 13.9% in test [1] and 66% (active) in test [2].

For the compound `CC(C)OC(=O)c1sc2nc(-c3ccccc3)ccc2c1N`, the inhibition in test [1] was 23.7%; in test [2], -2.61%.

For the compound `Cc1cccc(Nc2nc(N)c([N+](=O)[O-])c(N3CC(C)CC(C)C3)n2)c1` (configuration not stated), the values for the inhibition in test [1] and in test [2] were 3.08% and 15.7%, respectively.

As to `Cc1ccc(S(=O)(=O)C(C#N)c2nc3ccccc3nc2N2CCN(C)CC2)cc1` (configuration not stated), the inhibition is 19.1% in test [1] and -2.04% in test [2].

In the case of `c1ccc(-n2nnnc2NCCCN2CCOCC2)cc1`, the inhibition in test [1] was -14.3%; in test [2], -8.35%.

Take `CN1OC[C@@H]2CN(C(=O)c3ccc(-c4ccccc4)cc3)[C@H](c3ccc(-c4cccc(F)c4)cc3)C[C@@H]21`: the inhibition in test [1] is -6.51%; in test [2] it was 18.4%.

As for `O=C(Nc1nc2ccccc2s1)C1c2ccccc2Oc2ccccc21`, the results for the inhibition in test [1] and in test [2] were 39.2% and 21.4%, respectively.

Regarding `Cc1cccc(N2CCN(C(=O)C3CCN(c4ncnc5c4nc4n5CCCCC4)CC3)CC2)c1C`, the inhibition was -4.11% in test [1] and 11.5% in test [2].

Turning to `COc1ccc(CCNC(=O)COc2ccc(N(C)S(=O)(=O)c3ccc(Cl)cc3)cc2)cc1`, the inhibition in test [1] is 10.9%; in test [2] it was 20.2%.

As to `CCCCC(=O)NC(=S)Nc1cccc(Cl)c1N1CCCCC1`, the inhibition in test [1] is 1.21%; in test [2] it was -6.23%.

Regarding `Fc1ccccc1-c1csc(=Nc2cccnc2)n1CCCn1ccnc1`, the inhibition in test [1] was 37.4%; in test [2], 25.1%.

As to `Nc1[nH]nc2nc(-c3ccccc3)[nH]c(=O)c12`, the inhibition in test [1] is -11.1%; in test [2], -4.28%.

These data come from PubChem BioAssay.
